Most compounds without a hit are left out; they make up all but 6.7% or so of the library.
C diff growth = blocks growth of Clostridium difficile | Clostridium difficile clinical isolate growth, OD600, 24 h; active compounds read low | growth activity, negative = inhibition, % at 16 µg/mL (by protocol) | 0.25% of 86,000 active;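 active = mean growth activity at or below -80% and every replicate also at or below -80%; inconclusive = mean at or below -80% but some replicate above -80%; inactive = mean growth activity above -80%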
Tcruzi prolif = inhibitors of T. cruzi proliferation. T. cruzi beta-gal in NIH3T3, GalScreen luminescence, 90 h. inhibition, % at 8.34 µM. 5.9% of 77,000 active;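 active = mean inhibition above about 93%, with at least 55% of replicates each passing it, limit read from the data, passing the limit was not always enough; inconclusive = only one of those two conditions holds; inactive = neither condition holds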
Pf Dd2 growth = blocks growth of Plasmodium falciparum Dd2 parasites; 2.3% of 94,000 active; P. falciparum Dd2 growth, SYBR Green, 72 h; active compounds read low; AID 1159554; activity change, % at 10 µM; in the data active = activity change below about -80%; inconclusive = no clear call, values can overlap the other calls
Hits are given with their value; n = inactive; u = inconclusive; x = no result shown; ! = a repeat was not active.

SMILES	C diff growth	Tcruzi prolif	Pf Dd2 growth
COc1ccc(CN(C)C[C@H]2OCCCC[C@H](C)Oc3ccc(NC(=O)Nc4cccc5ccccc45)cc3C(=O)N([C@H](C)CO)C[C@@H]2C)cc1	n	n	n
C[C@@H]1CN([C@@H](C)CO)C(=O)c2cc(/C=C/c3ccccc3)cnc2O[C@@H]1CN(C)Cc1cncnc1	n	x	n
C[C@H](CO)N1C[C@H](C)[C@H](CN(C)CC2CC2)Oc2ccc(NC(=O)Nc3cccc4ccccc34)cc2CC1=O	n	x	-89.2
CCN1[C@H](C(=O)Nc2nccs2)[C@@H](CO)[C@@H]2Cn3c(ccc(/C=C/c4ccccc4)c3=O)[C@@H]21	n	x	n
CCCC(=O)N1CC2(CCN(C(=O)CC3CC3)CC2)c2c(n(C)c3cc(OC)ccc23)[C@H]1CO	x	x	n
COc1ccc(CN(C)C[C@H]2OCCCC[C@@H](C)Oc3ccc(NC(=O)Nc4cccc5ccccc45)cc3C(=O)N([C@@H](C)CO)C[C@H]2C)cc1	n	n	-89
C[C@H](CO)N1C[C@H](C)[C@@H](CN(C)Cc2cccc(F)c2)OCc2ccccc2-c2c(n(C)c3ccccc23)C1=O	n	x	n
O=C(C[C@@H]1CC[C@@H]2[C@H](COC[C@@H](O)CN2C(=O)Nc2ccc(C(F)(F)F)cc2)O1)NCCc1ccncc1	n	n	n
CC(C)NC(=O)N(C)C[C@@H]1Oc2cc(C#Cc3cccc(F)c3)ccc2S(=O)(=O)N([C@@H](C)CO)C[C@@H]1C	n	n	n
COCCNC[C@@H]1[C@@H](c2ccccc2)[C@@H](CO)N1c1nc(C)c(C)s1	n	n	n
COc1ccccc1S(=O)(=O)N(C)C[C@H]1Oc2cc(C#CCC(C)C)ccc2S(=O)(=O)N([C@H](C)CO)C[C@@H]1C	n	n	n
Cc1ccc(S(=O)(=O)Nc2ccc3c(c2)C(=O)N([C@H](C)CO)C[C@@H](C)[C@@H](CN(C)Cc2ccccc2)OCCCC[C@@H](C)O3)cc1	n	n	-83
CN1CCN(C(=O)C[C@@H]2CC[C@@H]3[C@H](COC[C@H](O)CN3Cc3cccc(F)c3)O2)CC1	n	n	x
C[C@@H]1CCCCO[C@H](CN(C)S(=O)(=O)c2cccs2)[C@@H](C)CN([C@@H](C)CO)C(=O)c2cc(N(C)C)ccc2O1	n	n	n
C[C@H]1CN([C@@H](C)CO)S(=O)(=O)c2ccc(C#CC3CCCCC3)cc2O[C@@H]1CN(C)Cc1cccnc1	x	n	n
Cc1ccc(S(=O)(=O)N2CC[C@@H]3[C@H](CO)Nc4ccc(-c5cccc(C(=O)N(C)C)c5)cc4[C@@H]32)cc1	n	n	n
COCC(=O)N1CC2(CCN(Cc3ccc(Cl)cc3)CC2)c2c([nH]c3cc(OC)ccc23)[C@H]1CO	n	x	n
C[C@H](CO)N1C[C@H](C)[C@@H](CN(C)CC2CC2)Oc2ccc(NC(=O)Cc3ccccc3)cc2C1=O	n	x	n
C[C@H](CO)N1C[C@H](C)[C@H](CN(C)Cc2ccc(C(=O)Nc3ccccc3N)cc2)Oc2c(NC(=O)c3ccc(-c4nccs4)cc3)cccc2C1=O	n	n	-90
CCCNC(=O)N1[C@H](C#N)[C@H](c2ccc(-c3ccccc3F)cc2)[C@@H]1CO	n	n	-87
N#C[C@@H]1[C@H](c2ccccc2/C=C/c2ccccc2)[C@H](CO)N1S(=O)(=O)c1ccc(F)cc1	n	x	-91
COc1ccc(C[C@@H]2CCn3cc(nn3)COC[C@@H](C(C)C)NC2=O)cc1	n	x	x
COc1ccc(S(=O)(=O)Nc2ccc3c(c2)C(=O)N([C@H](C)CO)C[C@H](C)[C@H](CN(C)S(=O)(=O)c2ccc(F)cc2)OCCCC[C@@H](C)O3)cc1	n	n	n
COc1ccc(NC(=O)N2CCC3(CC2)CN(C(=O)C2CCC2)[C@H](CO)c2c3c3ccc(OC)cc3n2C)cc1	n	x	-89.6
CCCNC(=O)Nc1ccc2c(c1)C(=O)N(C)C[C@H](OC)[C@H](C)CN(C(=O)C1CCCCC1)[C@H](C)CO2	n	n	n
SMILES	C diff growth	Tcruzi prolif	Pf Dd2 growth
O=C(CN1CCOCC1)N[C@H]1CC[C@H](CCNC(=O)C2CCCC2)O[C@H]1CO	n	x	n
CCCC(=O)N1CC2(CN(C(=O)Nc3cccc(F)c3)C2)c2c(n(C)c3cc(OC)ccc23)[C@@H]1CO	n	x	n
CO[C@@H]1CN(C)C(=O)c2ccc(NC(=O)CC(F)(F)F)cc2OC[C@H](C)N(C(=O)C2CCCCC2)C[C@H]1C	n	x	n
COc1ccc(S(=O)(=O)N2C[C@@H](O)COC[C@H]3O[C@H](CC(=O)NCCCN4CCOCC4)CC[C@@H]32)cc1	x	n	n
CCCNC(=O)[C@H]1[C@H](CO)[C@H]2Cn3c(cccc3=O)[C@H]2N1CC1CCCCC1	n	n	n
Cc1noc(C)c1S(=O)(=O)Nc1ccc2c(c1)C(=O)N([C@@H](C)CO)C[C@H](C)[C@@H](CN(C)S(=O)(=O)c1ccc(Cl)cc1)OCCCC[C@@H](C)O2	n	n	-83.6

Compound activity as filed in PubChem BioAssay.
